In PubChem BioAssay (Tox21):
Several values for one entry are separate records, joined by “and”; a condition that tells them apart may be missing. Equal values may be shown once. Results filed as inconclusive are left out. Some compounds were tested as several samples or in several runs, with calls that do not always agree. Activity calls are given as the source filed them. Unless noted, calls follow the shape of the dose curve; as a rule, active = well fitted curve in the direction sought with a large enough effect in the repeat runs; inconclusive = weak or mixed curves; inactive = no such curve, though single readings can be large; an effect the other way counts as inactive or inconclusive.

How the values were obtained:
[1] = qHTS assay to identify small molecule agonists of the vitamin D receptor (VDR) signaling pathway - cell viability counter screen (AID 743224); also: nearly all actives have a fitted effect of over 50% in size; also: potency is read from the fitted curve at half-maximal effect
Method in brief: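 Compounds were pin-transferred onto VDR-bla cells plated 4 h earlier; following 16 h incubation at 37C, cell viability was quantified by CellTiter-Glo luminescence after 30 min at room temperature.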

[2] = qHTS assay to identify small molecule antagonists of the vitamin D receptor (VDR) signaling pathway - cell viability counter screen (AID 743225); also: nearly all actives have a fitted effect of over 50% in size; also: potency is read from the fitted curve at half-maximal effect
Method in brief: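 Cells (VDR-UAS-bla HEK 293T) are plated, rested 4 h at 37C, dosed with compound and 3 nM final 1-alpha,25-dihydroxy vitamin D3, and incubated 16 h. Viability is taken from CellTiter-Glo luminescence in the reporter wells.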

[3] = qHTS assay to identify small molecule agonists of the NFkB signaling pathway - cell viability counter screen (AID 1159515; calls by dose curve; also: nearly all actives have a fitted effect of over 55% in size; also: potency is read from the fitted curve at half-maximal effect)
Method in brief: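 Parallel cytotoxicity counter screen in ME-180 cells carrying an NFkB-response-element beta-lactamase reporter, 2,000 cells/well. Compound exposure lasted 5 hr at 37 C, 5% CO2. Cell viability was quantified by CellTiter-Glo luminescence.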

[4] = target: Nuclear receptor ROR-gamma (Homo sapiens) (UniProt P51449); assay: qHTS assay to identify small molecule antagonists of the retinoid-related orphan receptor gamma (ROR-gamma) signaling pathway (AID 1159521; also: nearly all actives have a fitted effect of over 50% in size; also: potency is read from the fitted curve at half-maximal effect)
Method in brief: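 RORγ antagonism is scored from reduced reporter luminescence in Tet-on CHO cells. Induction used 1 uM final doxycycline hyclate for 16 h at 37 C, following a 2 h compound exposure.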

[5] = qHTS assay to identify small molecule agonists of the AP-1 signaling pathway - cell viability counter screen (AID 1159525; calls by dose curve; also: nearly all actives have a fitted effect of over 55% in size; also: potency is read from the fitted curve at half-maximal effect)
Method in brief: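 Intracellular ATP by Cell Titer Glo luminescence (30 min, RT) in the same ME-180 AP-1-bla wells after the 5 h compound exposure at 37 °C. Normalised to tetra n-octyl ammonium bromide and DMSO controls.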

[6] = qHTS assay to identify small molecule agonists of the RXR signaling pathway - cell viability counter screen (AID 1159529); also: nearly all actives have a fitted effect of over 50% in size; also: potency is read from the fitted curve at half-maximal effect
Method in brief: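 Cell viability is measured by CellTiter-Glo luminescence, 30 min at room temperature, in wells already read for beta-lactamase. Engineered HEK 293T cells (RXR-alpha-UAS-bla) are dosed 16 hr at 37 C. Tetraoctyl ammonium bromide serves as positive control.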

[7] = qHTS assay to identify small molecule antagonists of the retinoic acid receptor (RAR) signaling pathway (AID 1159552; also: nearly all actives have a fitted effect of over 50% in size; also: potency is read from the fitted curve at half-maximal effect)
Method in brief: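 Quantitative HTS in C3RL4 RARE-luciferase reporter cells. Compounds were added with 1 uM (final) retinol; luminescence was read after 6 hr.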

[8] = qHTS assay to identify small molecule agonists of the retinoic acid receptor (RAR) signaling pathway (AID 1159553)
Method in brief: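 Quantitative high-throughput format: the Tox21 10K library was tested on C3RL4 RARE-luciferase cells for 6 hr at 37 C and 5% CO2, with luminescence measured after a 30 min room-temperature reagent step.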

[9] = qHTS assay to identify small molecule antagonists of the retinoid acid receptor (RAR) signaling pathway - cell viability counter screen (AID 1159551); also: nearly all actives have a fitted effect of over 35% in size
Method in brief: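 ATP-based viability, C3RL4 cells, 6 h at 37 C with 1 uM final retinol co-added after compound; luminescence read 30 min post CellTiter-Glo, RT.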

[10] = qHTS assay to identify small molecule antagonists of the estrogen related receptor (ERR) signaling pathway (AID 1224819)
Method in brief: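 ERR reporter cell line (NTP) plated at 2,000 cells/well, settled 6 h at 37C/5% CO2, then exposed to LOPAC compounds for 18 h at 37C. One-Glo luciferase luminescence read after 30 min at room temperature.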

[11] = qHTS assay to identify small molecule agonists of the estrogen related receptor (ERR) signaling pathway (AID 1224820)
Method in brief: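 An ERR cell line provided by NTP was seeded at 2,000 cells per well and allowed to settle for 6 h before compounds in DMSO were added. After 18 h at 37 C, luciferase activity was measured by One-Glo luminescence.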

[12] = system: estrogen-related receptor alpha (ERRalpha) with PGC-1alpha coactivator, human; assay: qHTS assay to identify small molecule antagonists of the estrogen related receptor signaling pathway with the pleiotropic PPARgamma coactivator (PGC) (AID 1224821; calls by dose curve; also: nearly all actives have a fitted effect of over 50% in size; also: potency is read from the fitted curve at half-maximal effect)
Method in brief: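 A PGC/ERR cell line supplied by NTP is seeded, allowed 6 h at 37 C, and treated with test compounds in DMSO for 18 h. Signal is then measured as luciferase luminescence using One-Glo.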

[13] = qHTS assay to identify small molecule agonists of the estrogen related receptor signaling pathway with the pleiotropic PPARgamma coactivator (PGC) (AID 1224823)
Method in brief: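 Compounds dissolved in DMSO are added by pin tool to PGC/ERR cells that have settled for 6 h, and incubation continues 18 h at 37 C. Reporter output is measured as One-Glo luminescence.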

[14] = qHTS assay to identify small molecule antagonists of the retinoid-related orphan receptor gamma (ROR-gamma) signaling pathway - cell viability counter screen (AID 1159520); also: nearly all actives have a fitted effect of over 50% in size; also: potency is read from the fitted curve at half-maximal effect
Method in brief: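 Cytotoxicity was read from cellular ATP (CellTiter-Glo luminescence) after 16 hr at 37 C with 1 uM doxycycline induction. The inducer was added 2 hr after compound transfer to Tet-on ROR gamma CHO cells.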

[15] = qHTS assay to identify small molecule agonists of the AP-1 signaling pathway (AID 1159526; calls by dose curve)
[16] = target: Retinoic acid receptor RXR-alpha (Homo sapiens) (UniProt P19793); assay: qHTS assay to identify small molecule agonists of the RXR signaling pathway (AID 1159527; calls by dose curve; also: nearly all actives have a fitted effect of over 35% in size; also: potency is read from the fitted curve at half-maximal effect)
Method in brief: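 qHTS of the Tox21 10K library in GeneBLAzer RXR-alpha HEK 293T cells carrying a beta-lactamase reporter […]; 16 hr treatment, 9-cis retinoic acid as agonist control, FRET read-out.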

[17] = qHTS assay to identify small molecule antagonists of the estrogen related receptor (ERR) signaling pathway - cell viability counter screen (AID 1224818);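 also: series mostly up to about 46 µM; viability measured after 17.5 h of compound exposure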
Method in brief: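 Quantitative high-throughput viability counter screen in ERR cells. Compounds (DMSO) incubated 17.5 h at 37 C; read-out was CellTiter-Fluor fluorescence.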

[18] = qHTS assay to identify small molecule antagonists of the estrogen related receptor signaling pathway with the pleiotropic PPARgamma coactivator (PGC) cell viability counter screen (AID 1224822; also: series mostly up to about 46 µM)
Method in brief: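 Cytotoxicity in the PGC/ERR cell line is assessed with CellTiter-Fluor, read as fluorescence intensity 30 min after reagent addition, following 17.5 h compound treatment at 37 C.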

Measured: Potency

Chain of Retinoic acid receptor RXR-alpha (Homo sapiens) (P19793 whole entry, looked up): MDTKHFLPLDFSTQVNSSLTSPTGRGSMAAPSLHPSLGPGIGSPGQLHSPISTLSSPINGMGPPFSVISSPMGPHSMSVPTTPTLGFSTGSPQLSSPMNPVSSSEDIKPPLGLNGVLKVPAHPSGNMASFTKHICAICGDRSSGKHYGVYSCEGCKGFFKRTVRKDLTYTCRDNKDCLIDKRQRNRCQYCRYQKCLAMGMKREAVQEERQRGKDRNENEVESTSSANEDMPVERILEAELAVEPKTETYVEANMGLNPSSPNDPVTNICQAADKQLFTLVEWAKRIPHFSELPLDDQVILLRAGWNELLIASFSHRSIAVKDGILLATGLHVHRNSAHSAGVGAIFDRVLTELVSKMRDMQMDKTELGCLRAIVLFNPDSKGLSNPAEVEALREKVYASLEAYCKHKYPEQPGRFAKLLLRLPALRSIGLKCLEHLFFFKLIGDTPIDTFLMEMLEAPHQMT

Oc1ccc(Cl)cc1Sc1cc(Cl)ccc1O
active: [1] 21.8 µM and 23.7 µM | [2] 30.8 µM | [4] 19.3 µM and 13.3 µM | [6] 43.6 µM | [7] 26.6 µM
54.8 µM (active) and inactive: [5]
inactive: [3] | [8]

O=C(NOCC1CC1)c1ccc(F)c(F)c1Nc1ccc(I)cc1Cl
inactive: [2] | [3] | [9] | [7]
active: [4] 9.44 µM

CC(=O)N1CCN(c2ccc(OC[C@H]3CO[C@](Cn4ccnc4)(c4ccc(Cl)cc4Cl)O3)cc2)CC1
active: [1] 21.9 µM | [3] 61.6 µM | [4] 9.69 µM | [5] 49 µM | [6] 17.4 µM | [10] 9.08 µM | [12] 29.8 µM
inactive: [11] | [13]

O=C(Oc1cccc2cccnc12)c1ccccc1
active: [1] 3.76 µM | [3] 2.39 µM | [6] 8.49 µM
inactive: [2] | [14] | [5] | [9]

CC1(C)CCC(C)(C)c2cc(C(=O)Nc3ccc(C(=O)O)cc3)ccc21
inactive: [3] | [5] | [15] | [6] | [9]
active: [4] 61.1 µM | [16] 4.36 µM

Oc1ccc(C2(c3ccc(O)cc3)CC3CC2C2CCCC32)cc1 (stereo unspecified)
active: [1] 23.6 µM | [2] 33.3 µM | [3] 52.8 µM | [14] 52.3 µM | [4] 46.6 µM | [5] 41.9 µM | [6] 16.7 µM | [7] 46.6 µM

Nc1cc(C(F)(F)F)ccc1S
active: [4] 26.6 µM | [6] 8.49 µM
inactive: [1] | [2] | [3] | [5] | [9]

C/C(=C(/OCCOc1ccc(Cl)cc1)c1ccc(Cl)cc1Cl)n1ccnc1
inactive: [2] | [3] | [14] | [5] | [16] | [6] | [9] | [7]

OCc1c[nH]c2ccccc12
not listed: [1] | [2] | [6] | [7] | [10] | [15] | [16]
inactive: all other assays above

O=[N+]([O-])c1cc(Cl)c(Cl)c(Cl)c1Cl
inactive: [1] | [2] | [3] | [14] | [4] | [5] | [6] | [9] | [8]

On1ccccc1=S
inactive: [2]
active: [1] 0.61 µM | [3] 0.385 µM | [14] 5.39 µM | [4] 0.303 µM | [5] 21.7 µM | [6] 2.43 µM
